Data published in PubChem BioAssay AID720540 (National Center for Advancing Translational Sciences (NCATS), 2013).
The campaign covered roughly 1,300 compounds. About 460 (35%) were called active. About 39% were inconclusive and are not listed. Calls follow the shape of the dose curve; as a rule, active = well fitted inhibition curve with a large enough effect; inconclusive = small, poorly fitted or top-dose-only effect; inactive = flat fitted curve, though single readings scatter. The list shows a part of the results. Some structures have more than one record in an assay (separate samples or runs), and their calls can disagree.
Also: nearly all actives have a fitted effect of over 65% in size.

These compounds were tested against Protein phosphatase EYA2 (Homo sapiens) (UniProt O00167) (assay: qHTS for Inhibitors of the Phosphatase Activity of Eya2: Confirmatory Assay for Cherry-picked Compounds). Conditions: purified EYA2 phosphatase activity, qHTS confirmation; series mostly up to 46.1 µM.
Protein phosphatase EYA2 (Homo sapiens), sequence (O00167 whole entry, looked up, the tested form may be a part): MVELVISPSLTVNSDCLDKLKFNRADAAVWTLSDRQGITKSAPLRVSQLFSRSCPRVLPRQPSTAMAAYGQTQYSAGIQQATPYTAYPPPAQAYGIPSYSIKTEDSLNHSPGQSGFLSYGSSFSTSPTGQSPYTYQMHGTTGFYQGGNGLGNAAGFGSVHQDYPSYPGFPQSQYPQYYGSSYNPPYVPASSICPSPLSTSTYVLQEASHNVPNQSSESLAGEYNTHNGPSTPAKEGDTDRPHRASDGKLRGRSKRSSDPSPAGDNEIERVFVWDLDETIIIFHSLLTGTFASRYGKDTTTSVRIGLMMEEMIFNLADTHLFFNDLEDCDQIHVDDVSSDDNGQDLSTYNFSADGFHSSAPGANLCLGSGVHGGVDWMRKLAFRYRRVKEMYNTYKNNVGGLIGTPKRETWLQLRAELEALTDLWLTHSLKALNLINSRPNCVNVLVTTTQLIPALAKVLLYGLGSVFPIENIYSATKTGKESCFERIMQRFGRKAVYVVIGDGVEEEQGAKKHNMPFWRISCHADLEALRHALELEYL
Source text: The Eya protein family is an essential co-activator of the Six1 transcription factor. Six1 is a developmental gene that is abnormally re-expressed in a large percentage of breast cancers. This over-expression plays a causal role in the initiation and metastatic development of breast cancers. The Eya family of protein is also found to contain a unique HAD phosphatase domain with protein tyrosine phosphatase activity which can potentially play a role in Six1-mediated breast tumorigenesis. Recently, Eya2 is found to dephosphorylate the histone variant H2AX and direct cells towards DNA repair instead of apoptosis in the event of DNA damage.
A 1536 well format, fluorescence based qHTS assay was developed and used to target the phosphatase activity of Eya2 (AID 488837). Inhibitors found against Eya2 could serve as potential therapeutic tools to inhibit Six1-mediated breast tumorigenesis and to increase the efficiency of radiation and certain chemo therapy. This assay assessed the activity of the primary screen cherry-picked compounds against Eya2. Inhibition is the desired outcome for this assay.
NIH Chemical Genomics Center [NCGC]
NIH Molecular Libraries Probe Centers Network [MLPCN]
Assay Submitter (PI): Rui Zhao, University of Colorado Denver
Eya2 enzyme and 3-O-methyl-fluorescein phosphate (OMFP) substrate working solutions were reconstituted in the buffer reagent consist of 50 mM HEPES pH 7.5, 50 mM NaCl, […], 0.05% BSA and 1 mM DTT. One and a half microliter of 0.2 uM Eya2 working solution was dispensed in a 1536 well Greiner plate (black, medium bind). Twenty-three nanoliter of test compounds and control compound EGTA was transferred to the assay plate using the Kalypsys robotic system equipped with a 1536 pin head. The plate was incubated at room temperature for 10 minutes. One and a half microliter of the 50 uM the OMFP substrate was then dispensed to the assay plate and incubated at room temperature for additional 10 min. The fluorescence signal was read using the PerkinElmer ViewLux plate reader using a 485 nm excitation and 525 nm emission filters. The data was normalized to the positive control for maximum inhibition and DMSO treated wells as negative control.
In the case of `CN(C)S(=O)(=O)c1ccc(C(=O)NNc2nc(-c3ccccc3)c3cc(Br)ccc3n2)cc1`, the Potency is reported as 8.49 µM (active). `COC(=O)C1=C(c2cccc(OCc3ccccc3)c2)C[C@@H]2CC[C@H]1N2C(=O)NCCCc1ccccc1` was tested, and the Potency was “inactive”. In the case of `C[C@H]1CCC[C@H](O)CCCCCc2cc(O)cc(O)c2C(=O)O1`, the Potency is reported as “inactive”. `NC(Cc1cc(O)c(O)cc1O)C(=O)O` (stereo not given) was tested, and the Potency was 2.39 µM (active). For `O=C1NC(=S)N(c2ccccc2)C(=O)/C1=C/c1ccco1`, the Potency was 6.75 µM (active). With `COc1ccc(-c2cc(=NCCC(=O)O)c3cc(C)ccc3o2)cc1` the Potency was 16.9 µM (active). With `O=[N+]([O-])c1cc(C(F)(F)F)c(Cl)c([N+](=O)[O-])c1Nc1ncc(C(F)(F)F)cc1Cl` the Potency was 21.3 µM (active). `COC1C(O)C(C)OC(OC2C(Oc3cccc4c(O)c5c(=O)oc6ccc(C)c7c(=O)oc(c34)c5c67)OC(C)C(O)C2O)C1O` (stereo not given) was tested, and the Potency was “inactive”. `N[C@@H](Cc1cc(I)c(O)c(I)c1)C(=O)O` was tested, and the Potency was 9.53 µM (active). With `CCOC(=O)CCCc1cc[c]([Sb](=[O])([OH])[OH])cc1` the Potency was 2.13 µM (active). `CC(N)[C@H](O)c1ccc(O)c(O)c1` (stereo not given in full) was tested, and the Potency was “inactive”. With `CN(C)c1ccc(C=C2C=CC=C2)cc1` the Potency was 19 µM (active) and inactive. With `CCOC(=O)c1cc2c(cn1)[C@@H](CCO)NC2` the Potency was “inactive”. In the case of `Cc1ccc(N2C(=O)NC(=O)/C(=C/c3ccc(OC(=O)c4cccs4)cc3)C2=O)cc1`, the Potency is reported as 12 µM (active). `Cc1c(N=Nc2c(O)[nH]c(=O)[nH]c2=O)c(=O)n(-c2ccccc2)n1C` was tested, and the Potency was 2.13 µM (active). `COC(=O)C1=C(c2ccc(F)cc2OCc2ccccc2)C[C@@H]2CC[C@H]1N2C(=O)NCc1ccc(N(C)C)cc1` was tested, and the Potency was 8.49 µM (active). In the case of `CN(C)c1ccc(N=Nc2ccccc2)cc1`, the Potency is reported as 5.36 µM (active). For `C=C1C(=O)O[C@@H]2C[C@@H](C)[C@@H]3C=CC(=O)[C@@]3(C)[C@@H](OC(=O)CC(=O)O[C@H]3[C@@H]4C(=C)C(=O)O[C@@H]4C[C@@H](C)[C@@H]4C=CC(=O)[C@]43C)[C@H]12`, the Potency was 10.7 µM (active). For `Cc1nc2ccccc2c(=O)n1-c1ccc(Cl)cc1[N+](=O)[O-]`, the Potency was “inactive”. In the case of `O=C1NC(=O)N(c2ccc(Cl)cc2)C(=O)/C1=C\c1ccc(Sc2nc3ccccc3[nH]2)o1`, the Potency is reported as 13.5 µM (active). In the case of `O=C(O)c1cc[c]([Sb](=[O])([OH])[OH])cc1[N+](=O)[O-]`, the Potency is reported as 2.69 µM (active). For `O=C(O)CCCOc1ccc(Cl)cc1Cl`, the Potency was “inactive”. In the case of `COc1ccccc1N1CCN(CCc2c[nH]c3cc4c(cc23)OCO4)CC1`, the Potency is reported as 19 µM (active). With `CNc1ccc2nc3ccccc3[n+](C)c2c1` the Potency was 16.9 µM (active). For `O=C(Cc1ccccc1)c1ccccn1`, the Potency was 10.7 µM (active).
